Outcome and AC50 data for 40 compounds are collected here from PubChem BioAssay (EPA / NIEHS).

Results filed as inconclusive are left out. Calls of active or inactive are those of the source. The calls were made as follows: active = hit-call score of the fitted dose curve at least 0.9, where 1 is the maximum; inconclusive = response in the unintended direction; inactive = score below 0.9.

Read-out in the test: Cytochrome P450 2B6 (Homo sapiens) (UniProt P20813)
Nature of the test: CLD_CYP2B6_48hr: CellzDirect (CLD) Gene Expression Assay for xenobiotic metabolism (CYP2B6) at 48 hours (AID 2283699).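 Also: actives raise transcript level above DMSO so potency reflects induction.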 As for the experimental part: CLD_48hr is a cell-based, multiplexed-readout assay that uses hepatocyte, a human liver primary cell, with measurements taken at 48 hours after chemical dosing in a 96-well plate.CLD_CYP2B6_48hr is one of 16 assay component(s) measured or calculated from the CLD_48hr assay. It is designed to make measurements of mRNA induction, a form of inducible reporter, as detected with chemiluminescence signals by Quantitative Nuclease Protection Assay (qNPA) technology.Data from the assay component CLD_CYP2B6_48hr was analyzed at the endpoint, CLD_CYP2B6_48hr, in the positive analysis fitting direction relative to DMSO as the negative control and baseline of activity. Using a type of inducible reporter, gain-of-signal activity can be used to understand changes in the reporter gene as they relate to the gene CYP2B6. Furthermore, this assay endpoint can be referred to as a primary readout. To generalize the intended target to other relatable targets, this assay endpoint is annotated to the cyp intended target family, where subfamily is xenobiotic metabolism.
Human hepatocyte cultures were treated daily for two consecutive days with fresh dosing solutions containing appropriate concentrations of the 320 ToxCast chemicals (chemical identities were blinded to CellzDirect and other ToxCast collaborators), vehicle control (0.2% DMSO), and positive control inducers as summarized in Table 1. Due to the large number of treatment groups and chemicals examined, the ToxCast chemicals were divided into two groups (spanning two independent cultures of hepatocytes from separate donor preparations (Hu778: ToxCast plates 1 and 2; Hu776: ToxCast plates 3 and 4). Each preparation of human hepatocyte cultures was treated with respective vehicle control, medium only control, set of six positive controls/reference chemicals for the five hepatic receptor pathways, and a subset of eight of the ToxCast chemicals (indoxacarb, pyrithiobac-sodium, norflurazon, cyhalofop-butyl, methomyl, thiram, acetochlor, and propiconazole). These replicate data, coupled with internal replicates designed within the blinded ToxCast chemical library, provided additional data to evaluate interindividual differences between hepatocyte preparations and their potential impact on chemical profiles.Cell morphology and integrity were evaluated using phase-contrast microscopy as an indicator of hepatocyte cell health (Tyson & Green, 1987). Cultures for each treatment group (i.e., media, vehicle [0.2% DMSO], positive control inducers [multiple concentrations], and the ToxCast chemicals [multiple concentrations]) were observed and cell morphology was assessed relative to vehicle control cultures at each harvest time point (0, 6, 24, or 48 h). […] Images were evaluated at the conclusion of the study to assess changes in cell integrity and account for the effects of chemical exposure on uncharacteristic changes in concentration-dependent gene expression profiles. The results from these determinations of apparent cytotoxicity were annotated (yes/no) alongside the corresponding qNPA data for reference.At the conclusion of each treatment period, hepatocyte cultures (96-well) were washed with 1 volume of HBSS, lysed by addition of 25 ul ArrayPlate lysis buffer (HTG, Tucson, AZ), and 70 ul/well of Denaturation Oil, denatured by incubation at 95C for 10 min, and frozen at approximately -70C until analysis by nuclease protection assay (qNPA) (Roberts et al., 2007). For qNPA analysis, cell lysates were thawed at 50C for approximately 30 min, qNPA probes were added, and samples were incubated at 95C for 10 min to begin the detection process by denaturing the target RNA, dissociating the duplexes and secondary structure hybridization. At the conclusion of the hybridization period, S1 nuclease reagent was added to each sample to digest all nonprotected nucleotides at 50C for 60-90 min. […]
`Nc1c(Cl)c(Cl)nc(C(=O)O)c1Cl`: the call was inactive.
Broadly, the AC50 is the midpoint of the concentration-response curve, whichever way the signal moves. Consider `COP(=S)(OC)SCn1nnc2ccccc2c1=O`, for which the AC50 was 4.19 µM (active).
`COc1ccc(-c2ccccc2)cc1NNC(=O)OC(C)C`: the outcome was inactive.
Take `CC(C)Nc1nc(Cl)nc(NC(C)C)n1`: the AC50 was 3.11 µM (active).
`CC(C)Oc1cccc(NC(=O)c2ccccc2C(F)(F)F)c1`: the AC50 is 5.34 µM (active).
As for `CCCCC(C#N)(Cn1cncn1)c1ccc(Cl)cc1` (stereo not given), the AC50 was 4.45 µM (active).
For the compound `COP(=S)(OC)Oc1ccc([N+](=O)[O-])c(C)c1`, the AC50 was 2.67 µM (active).
As for `CCC(C)n1c(=O)[nH]c(C)c(Br)c1=O` (stereo not given), the AC50 is 3.28 µM (active).
Turning to `Clc1nc(Cl)nc(Nc2ccccc2Cl)n1`, the result was inactive.
As for `CCOP(=O)(OCC)Oc1nc(Cl)c(Cl)cc1Cl`, the concentration at half-maximal activity (AC50) is 3.97 µM (active).
Same read-out and setting: as for `N#CN=C1SCCN1Cc1ccc(Cl)nc1`, the figure is 9.25 µM (active); as for `CCN(CC)c1nc(C)cc(OP(=S)(OC)OC)n1`, 0.684 µM (active); as for `CCCCC(O)(Cn1cncn1)c1ccc(Cl)cc1Cl` (stereo not given), 0.63 µM (active).
On the same count and under the same terms, as for `COc1cc(Cl)c(OC)cc1Cl`, the figure is 0.0752 µM (active).
As for `COCc1cnc(C2=NC(C)(C(C)C)C(=O)N2)c(C(=O)O)c1` (stereo not given), the compound was called inactive.
Turning to `CC1(C)CON(Cc2ccccc2Cl)C1=O`, the AC50 was 3.23 µM (active).
On the same count and under the same terms, as for `CCOC(=O)C(C)OC(=O)c1cc(Oc2ccc(C(F)(F)F)cc2Cl)ccc1[N+](=O)[O-]` (stereo not given), the figure is 20 µM (active); as for `CCCCOCN(C(=O)CCl)c1c(CC)cccc1CC`, 2.5 µM (active).
Still for that read-out and setting: next, `COC(=O)N(C(=O)N1CO[C@@]2(C(=O)OC)Cc3cc(Cl)ccc3C2=N1)c1ccc(OC(F)(F)F)cc1`: 0.505 µM (active); `N#Cc1c(Cl)cccc1Cl`: 1.44 µM (active).
Consider `CCOP(=S)(OCC)Oc1nc(Cl)n(C(C)C)n1`, for which the AC50 was 0.427 µM (active).
Turning to `O=C1C2CC=CCC2C(=O)N1SC(Cl)(Cl)Cl` (stereo not given), the compound was classed as inactive.
Same read-out and setting: as for `COC(=O)NS(=O)(=O)c1ccc(N)cc1`, the entry is “inactive”.
With `CCOc1cc(C(C)(C)C)ccc1C1COC(c2c(F)cccc2F)=N1` (stereo not given), the AC50 was 2.11 µM (active).
`CCOc1nc(F)cc2nc(S(=O)(=O)Nc3c(Cl)cccc3Cl)nn12`: the half-maximal activity concentration (AC50) is 7.88 µM (active).
On the same count and under the same terms, as for `OC(c1ccc(Cl)cc1)(c1ccc(Cl)cc1)C(Cl)(Cl)Cl`, the figure is 4.47 µM (active).
With `O=C(O)c1c(Cl)ccc2cc(Cl)cnc12`, the compound was called inactive.
As for `CCN(CC)C(=O)C(C)Oc1cccc2ccccc12` (stereo not given), the AC50 is 6.33 µM (active).
As to `CC(C)(C)C(=O)C(Oc1ccc(Cl)cc1)n1cncn1` (stereo not given), the AC50 is 3.31 µM (active).
On the same count and under the same terms, as for `COCC(C)N(C(=O)CCl)c1c(C)csc1C` (stereo not given), the figure is 5.14 µM (active); as for `Cc1cc(C)nc(Nc2ccccc2)n1`, 1.61 µM (active).
Still for that read-out and setting: next, `COC(=O)NC(=S)Nc1ccccc1NC(=S)NC(=O)OC`: 20 µM (active).
Still for that read-out and setting: next, `CO/N=C(/C1=NOCCO1)c1ccccc1Oc1ncnc(Oc2ccccc2Cl)c1F`: 1.89 µM (active).
Turning to `Clc1cccc(C(Cl)(Cl)Cl)n1`, the AC50 is 1.47 µM (active).
In the case of `COc1cc(OC)nc(NC(=O)NS(=O)(=O)c2ncccc2OCC(F)(F)F)n1`, the result was inactive.
Take `CC1(C)C(C(=O)OC(C#N)c2cccc(Oc3ccccc3)c2)C1(C)C` (stereo not given): the AC50 was 4.06 µM (active).
As for `CS(=O)(=O)c1ccc(C(=O)C2C(=O)CCCC2=O)c([N+](=O)[O-])c1`, the result was inactive.
As to `CC1(C)C(C=C(Cl)Cl)C1C(=O)OC(C#N)c1cccc(Oc2ccccc2)c1` (stereo not given), the concentration at half-maximal activity (AC50) is 6.46 µM (active).
Still for that read-out and setting: next, `COC(=O)c1c(C(F)F)nc(C(F)(F)F)c(C2=NCCS2)c1CC(C)C`: 0.378 µM (active).
`CCCC(=NOCC)C1=C(O)CC(CC(C)SCC)CC1=O` (stereo not given): the compound was called inactive.
